The panel holds about 83,000 compounds, 20% with a hit somewhere; the sample as a whole holds those more often.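 Values shown are percent growth following 48 h exposure of cells in 96-well plates to a single concentration of compound; below 10 was considered active.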 The source made the active and inactive calls.
What was measured:
Test in all cases: NCI-60 one-dose screen, 48 h (100 = growth as untreated, 0 = no growth, -100 = all killed)
Details in all cases: 10 µM unless noted
T-47D breast = system: T-47D breast
BT-549 breast = system: BT-549 breast
MDA-MB-435 melanoma = system: MDA-MB-435 melanoma
SW-620 colon = system: SW-620 colon
MCF7 breast = system: MCF7 breast
HCT-116 colon = system: HCT-116 colon
HCC-2998 colon = system: HCC-2998 colon
KM12 colon = system: KM12 colon

Measured: growth

COc1ccc(/C=N/Nc2cc(=O)[nH]c3ccc(Cl)cc23)cc1
inactive: T-47D breast 42.4% | BT-549 breast 32.1% | MDA-MB-435 melanoma 43.2% | SW-620 colon 37.9% | MCF7 breast 35.2% | HCC-2998 colon 88.8% | KM12 colon 46.6%
active: HCT-116 colon 8.92%

c1ccc2c(-c3nc(-c4c[nH]c5ccncc45)cs3)c[nH]c2c1
inactive: T-47D breast 58.8% | BT-549 breast 77.3% | MCF7 breast 20.5% | KM12 colon 34%
active: MDA-MB-435 melanoma -79.8% | SW-620 colon -63% | HCT-116 colon -15.3% | HCC-2998 colon -34.4%

C=C1C(=O)O[C@H]2[C@H]1CC/C(COC(=O)CCSSCCC(=O)OC/C1=C/CC[C@@]3(C)O[C@H]3[C@H]3OC(=O)C(=C)[C@@H]3CC1)=C\CC[C@@]1(C)O[C@@H]21
active: T-47D breast -8.54% | BT-549 breast -78.5% | SW-620 colon -77.7% | MCF7 breast -49.4% | HCT-116 colon -90.2%
inactive: MDA-MB-435 melanoma 10.8% | HCC-2998 colon 67% | KM12 colon 51.6%

COc1ccc(/C=C(/C#N)n2nnc3cccc(F)c32)cc1
active: T-47D breast 9.54% | MDA-MB-435 melanoma -56.4% | KM12 colon 5.54%
inactive: BT-549 breast 20.3% | SW-620 colon 11.9% | MCF7 breast 17.1% | HCT-116 colon 10.1% | HCC-2998 colon 36%

Cc1nc2cnc(N)c(C#Cc3cncc(C(=O)Nc4ccc(CN5CCN(C)CC5)c(C(F)(F)F)c4)c3)c2nc1C
active: MDA-MB-435 melanoma 0.973% | SW-620 colon -20.9% | MCF7 breast 1.7% | HCT-116 colon 0.345% | KM12 colon -17.4%
inactive: T-47D breast 45.2% | BT-549 breast 35.6% | HCC-2998 colon 11.5%

CNC(C)[C@H]1CCC2C3CCC4C[C@@H](N(C)C(=O)c5ccccc5)CC[C@]4(C)C3CC[C@@]21C (stereo partly drawn)
inactive: BT-549 breast 31% | HCC-2998 colon 18.4% | KM12 colon 15.4%
active: T-47D breast 0.208% | MDA-MB-435 melanoma -25.6% | SW-620 colon -21.7% | MCF7 breast 5.05% | HCT-116 colon -1.52%

CC1Cc2c(ncn3c(-c4ccc(F)cc4)nnc23)N(C)c2ccccc21 (stereo not drawn)
inactive: T-47D breast 35.1% | BT-549 breast 80.1% | MDA-MB-435 melanoma 59.2% | SW-620 colon 36.2% | MCF7 breast 52.2% | HCT-116 colon 86% | HCC-2998 colon 80.3% | KM12 colon 72.2%

COc1cc(/C=C/C(=O)/C=C/c2cc(OC)c3c(c2OC)OCO3)c(OC)c2c1OCO2
active: HCT-116 colon 2.58%
inactive: T-47D breast 31% | BT-549 breast 31.4% | MDA-MB-435 melanoma 11.5% | SW-620 colon 17.8% | MCF7 breast 19.1% | HCC-2998 colon 107% | KM12 colon 37%

N#CC1=C(N)Oc2c(sc3c(Br)cccc23)C1c1ccc([N+](=O)[O-])cc1 (stereo not drawn)
inactive: T-47D breast 64.9% | BT-549 breast 28.8% | SW-620 colon 18.1% | MCF7 breast 10.2% | HCC-2998 colon 10.2%
active: MDA-MB-435 melanoma -58.4% | HCT-116 colon 8.77% | KM12 colon 8.9%

CCOC(=O)Cn1c(=O)c2c(c3ccccc3n2C)n2nnc(-c3ccccc3)c12
inactive: T-47D breast 104% | BT-549 breast 114% | MDA-MB-435 melanoma 113% | SW-620 colon 109% | MCF7 breast 75.1% | HCT-116 colon 90% | HCC-2998 colon 109% | KM12 colon 104%

CCCCCCNC(=O)Oc1ccc(/C(=C(\C)c2ccc(Cl)cc2)c2ccc(OCCN(CC)CC)cc2)cc1
inactive: T-47D breast 39.7% | BT-549 breast 82.7% | MDA-MB-435 melanoma 65% | SW-620 colon 18.2% | MCF7 breast 24.6% | HCT-116 colon 29.6% | HCC-2998 colon 78.7% | KM12 colon 44.6%

Nc1cc2c(cc1Br)-c1cc(Cl)ccc1C2=O
inactive: T-47D breast 91.7% | BT-549 breast 121% | MDA-MB-435 melanoma 117% | SW-620 colon 109% | MCF7 breast 57.9% | HCT-116 colon 96.1% | HCC-2998 colon 114% | KM12 colon 98.6%

COc1c(C2CC(=O)Nc3c2c(C)nn3-c2nc3ccccc3[nH]2)cc2c(c1OC)OCO2 (stereo not drawn)
inactive: T-47D breast 43.8% | BT-549 breast 47.8% | SW-620 colon 36.4% | MCF7 breast 24.1% | HCT-116 colon 28.5% | HCC-2998 colon 94.1% | KM12 colon 45.9%
active: MDA-MB-435 melanoma -32.7%

CCCCC[C@H](O)C/C=C1/C(=O)C=C[C@@H]1C/C=C\CCCC(=O)OC
inactive: T-47D breast 69.3% | BT-549 breast 35.3% | SW-620 colon 16.1% | MCF7 breast 18.6% | HCT-116 colon 13% | HCC-2998 colon 77.8% | KM12 colon 16.5%
active: MDA-MB-435 melanoma -9.31%

COc1cc(CCC[P+](c2ccccc2)(c2ccccc2)c2ccccc2)c(OC)c(OC)c1OC
active: MDA-MB-435 melanoma 0.374%
inactive: T-47D breast 63.5% | BT-549 breast 72.9% | SW-620 colon 82.6% | MCF7 breast 39% | HCT-116 colon 61.9% | HCC-2998 colon 100% | KM12 colon 75.9%

O=C(S)CNC(=O)c1ccccc1
inactive: T-47D breast 102% | BT-549 breast 86.2% | MDA-MB-435 melanoma 104% | SW-620 colon 97.6% | MCF7 breast 98.7% | HCT-116 colon 87.6% | HCC-2998 colon 101% | KM12 colon 105%

CC[C@H](C)C(=O)O[C@H]1CCC=C2C=C[C@H](C)[C@H](CC[C@@H]3CC=CC(=O)O3)[C@H]21
inactive: T-47D breast 83.5% | BT-549 breast 87.5% | MDA-MB-435 melanoma 86% | SW-620 colon 85.9% | MCF7 breast 72.3% | HCT-116 colon 48.5% | HCC-2998 colon 101% | KM12 colon 72.5%

Cc1ccc(C(C)C)cc1C(=O)C[n+]1ccccc1
inactive: T-47D breast 88.7% | BT-549 breast 95.8% | MDA-MB-435 melanoma 101% | SW-620 colon 106% | MCF7 breast 87.1% | HCT-116 colon 79% | HCC-2998 colon 107% | KM12 colon 101%

COc1ccc(C(=S)N2CCN(c3cccc(C)c3)CC2)cc1OC
inactive: T-47D breast 76% | BT-549 breast 59.1% | SW-620 colon 36.5% | MCF7 breast 43.4% | HCT-116 colon 37% | HCC-2998 colon 62.5% | KM12 colon 43.2%
active: MDA-MB-435 melanoma 2.58%

BrCCCc1n(Cc2ccc3ccccc3c2)c2ccccc2[n+]1Cc1ccc2ccccc2c1
active: T-47D breast -10.9% | BT-549 breast -73.5% | MDA-MB-435 melanoma -96.5% | SW-620 colon -81.5% | MCF7 breast -74.7% | HCT-116 colon -89.7% | HCC-2998 colon -90.1% | KM12 colon -89.7%

NS(=O)(=O)c1ccc(-n2nc(C(=O)N/N=C\c3ccc(F)cc3)cc2-c2ccc(Br)cc2)cc1
active: MDA-MB-435 melanoma -1.32%
inactive: T-47D breast 69.7% | BT-549 breast 86.1% | SW-620 colon 62.8% | MCF7 breast 55.1% | HCT-116 colon 82.8% | HCC-2998 colon 86.9% | KM12 colon 61.8%

CN1CCN(c2ccc(-c3cc4c(Nc5ccc(F)c(Cl)c5)ncnn4c3)cc2)CC1
inactive: T-47D breast 63.4% | BT-549 breast 98.5% | MDA-MB-435 melanoma 76.4% | SW-620 colon 25.2% | MCF7 breast 45.3% | HCT-116 colon 15.7% | HCC-2998 colon 53.8% | KM12 colon 13.8%

O=CN(SSN(C=O)C1CCCCC1)C1CCCCC1
inactive: T-47D breast 79.2% | BT-549 breast 137% | MDA-MB-435 melanoma 110% | SW-620 colon 92.3% | MCF7 breast 102% | HCT-116 colon 85.9% | HCC-2998 colon 116% | KM12 colon 104%

COc1ccc(/C=C2\Oc3cc(OCCN4CCC(Cc5ccccc5)CC4)ccc3C2=O)cc1OC
inactive: T-47D breast 60.7% | BT-549 breast 64.2% | MDA-MB-435 melanoma 76.5% | SW-620 colon 40.8% | MCF7 breast 49.2% | HCT-116 colon 49% | KM12 colon 68.2%
active: HCC-2998 colon -2.67%

COc1cc2cc(Oc3ccc(NC(=O)Nc4ccc(Cl)c(C(F)(F)F)c4)cc3)c(C)nc2cc1OCCN1CCOCC1
active: MCF7 breast 4.87%
inactive: T-47D breast 22.6% | BT-549 breast 48.6% | MDA-MB-435 melanoma 15.5% | SW-620 colon 15.1% | HCT-116 colon 10.3% | HCC-2998 colon 36.9% | KM12 colon 14.9%

Cc1ccc(C(=O)NCCNc2nccc(-c3c(-c4cccc(F)c4)nc4sccn34)n2)cc1
inactive: T-47D breast 42.4% | BT-549 breast 55.2% | MDA-MB-435 melanoma 41.6% | SW-620 colon 61.8% | MCF7 breast 27.2% | HCT-116 colon 27% | HCC-2998 colon 64.2% | KM12 colon 77.5%

CCOC(=O)c1c(C)nc2c(c1N)CC(=O)N2Cc1ccc(F)cc1
inactive: T-47D breast 73.2% | BT-549 breast 72.5% | MDA-MB-435 melanoma 99.8% | SW-620 colon 92.2% | MCF7 breast 96.1% | HCT-116 colon 87.6% | HCC-2998 colon 103% | KM12 colon 97.7%

Cc1cccc(OCC(O)CN2CCN(c3ccc(Cl)cc3)CC2)c1 (stereo not drawn)
inactive: T-47D breast 107% | BT-549 breast 99.6% | MDA-MB-435 melanoma 111% | SW-620 colon 104% | MCF7 breast 87.5% | HCT-116 colon 86.7% | HCC-2998 colon 110% | KM12 colon 106%

N#C/C(=C\c1cccc2cnccc12)n1nnc2cccc(F)c21
inactive: T-47D breast 23.5% | BT-549 breast 17% | MDA-MB-435 melanoma 29% | SW-620 colon 21.5% | MCF7 breast 19.3% | HCT-116 colon 10.4% | HCC-2998 colon 42.7% | KM12 colon 62.1%

COc1ccc(-c2cnc3ccccc3n2)cc1
inactive: T-47D breast 96.7% | BT-549 breast 95.1% | MDA-MB-435 melanoma 94.4% | SW-620 colon 96.6% | MCF7 breast 105% | HCT-116 colon 99.2% | HCC-2998 colon 95.4% | KM12 colon 92.7%

CCCSc1nc2ccc(C)cc2cc1/C=[N+](\[O-])c1ccccc1
inactive: T-47D breast 56.6% | BT-549 breast 42.1% | SW-620 colon 22.7% | MCF7 breast 21.8% | HCC-2998 colon 98.2% | KM12 colon 25%
active: MDA-MB-435 melanoma -24.1% | HCT-116 colon 9.07%

Source: PubChem BioAssay (NCI)
